An excerpt weighted towards active compounds, which were near 8.8% of everything screened.
HTT ATP protect: protects HTT-Q103 PC12 cells, measured by ATP; PC12 HTT-Q103 induced, cytoprotection, ATP luminescence, 40 h; Potency, µM (highest dose often 56.4 µM), without a hit: cytoprotection (ATP increase), hits mostly activators; hit rate 0.14% among 230,000; also: % of control where 0% means no effect; nearly all actives have a fitted effect of over 45% in size
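PC12 cells stably carrying ecdysone-inducible Htt exon 1 (Q103)–GFP were induced with 100 nM tebufenozide (final) alongside library compounds in a dose series. Cytoprotection was scored as retained ATP by ATPlite luminescence.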
HTT aggregate: mutant huntingtin aggregation inhibition. PC12 HttQ103-GFP aggregates, Acumen cytometry, 40 h. Potency, µM (highest dose often 46.1 µM), for the others: at the top dose activity change, negative = inhibition, usual class: inhibitors. hit rate 1.1% among 220,000. AID 1688; also: % is scaled to controls: 0 for no effect and ±100 for the full control effect; nearly all actives have a fitted effect of over 60% in size
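Aggregates are detected as GFP objects 1–25 µm with signal 6 STDEV over background in lysates of induced PC12 cells. These carry Huntingtin exon 1 with 103 glutamines fused to GFP under an ecdysone promoter; compounds titrated.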
ALDH1A1 block: blocks purified human ALDH1A1 activity | P00352 | Purified ALDH1A1, NADH fluorescence, propionaldehyde substrate | Potency, µM (highest dose often 75.3 µM), for inactives: top-dose activity, negative = inhibition, actives largely listed as inhibitors | hit rate 7.3% among 220,000 | AID 1030; active = well fitted inhibition curve with a large enough effect, not every such curve was filed as active; inconclusive = small, poorly fitted or top-dose-only effect, or another doubt; inactive = no such curve, though single readings can be large or run the other way;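 also: plate controls were no enzyme wells and a reference inhibitor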
Target sequence (P00352 whole entry, looked up): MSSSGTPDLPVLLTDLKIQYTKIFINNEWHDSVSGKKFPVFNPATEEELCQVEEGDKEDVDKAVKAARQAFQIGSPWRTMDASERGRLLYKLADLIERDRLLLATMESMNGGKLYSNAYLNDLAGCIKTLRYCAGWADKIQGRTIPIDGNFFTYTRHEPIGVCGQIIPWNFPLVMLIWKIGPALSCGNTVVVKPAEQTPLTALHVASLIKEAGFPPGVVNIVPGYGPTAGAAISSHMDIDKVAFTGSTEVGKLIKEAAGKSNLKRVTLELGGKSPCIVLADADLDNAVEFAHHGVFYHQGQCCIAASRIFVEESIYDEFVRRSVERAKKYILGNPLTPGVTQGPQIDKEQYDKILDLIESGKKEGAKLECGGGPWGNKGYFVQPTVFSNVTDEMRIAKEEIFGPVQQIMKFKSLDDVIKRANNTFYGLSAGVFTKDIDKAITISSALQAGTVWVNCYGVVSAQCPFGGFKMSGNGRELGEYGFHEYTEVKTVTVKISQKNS
HPGD inh: inhibitors of human 15-hydroxyprostaglandin dehydrogenase (HPGD) | Potency, µM, for inactives: top-dose activity change, negative = inhibition, hits mostly inhibitors | purified HPGD, NADH fluorescence kinetic, PGE2 substrate | hit rate 4.3% among 150,000 | AID 894 | P15428; active = well fitted inhibition curve with a large enough effect, not every such curve was filed as active; inconclusive = small, poorly fitted or top-dose-only effect, or another doubt; inactive = no such curve, though single readings can be large or run the other way; also: % is scaled to controls: 0 for no effect and ±100 for the full control effect
Target sequence (P15428 whole entry, looked up): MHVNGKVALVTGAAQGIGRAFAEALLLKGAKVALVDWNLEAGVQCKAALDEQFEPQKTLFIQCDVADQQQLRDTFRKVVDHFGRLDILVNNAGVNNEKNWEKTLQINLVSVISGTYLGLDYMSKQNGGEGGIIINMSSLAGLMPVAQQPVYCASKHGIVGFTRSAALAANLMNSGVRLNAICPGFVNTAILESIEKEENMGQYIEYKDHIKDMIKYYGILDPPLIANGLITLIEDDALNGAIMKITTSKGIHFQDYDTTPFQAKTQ
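NADH formation kinetics: reaction with 30 uM PGE2 and 1 mM NAD+ (final), 20 nM enzyme, Tris-HCl pH 8 with Tween 20, after 15 min compound preincubation at room temperature. Fluorescence change, last versus first of five reads.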
LMNA splice mod: changes lamin A minigene splicing in HeLa cells; hit rate 0.01% among 200,000; Potency, µM (top dose mostly 46.1 µM), without a hit: at the top dose ratio change, negative = inhibition, hits mostly inhibitors; AID 1487; HeLa LMNA splicing GFP/RFP minigene ratio, 48 h; active = well fitted inhibition curve with a large enough effect in the signal ratio, with a control signal flat, not every such curve was filed as active; inconclusive = small, poorly fitted or top-dose-only effect, or effect the other way, or a change in a side signal; the % refers to the signal ratio; also: % is scaled to controls: 0 for no effect and ±100 for the full control effect
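Read-out is the ratio of GFP to DsRed2 object intensity, acquired by 488 nm laser-scanning cytometry on HeLa lamin A-EGFP minigene reporter cells. Compound incubation 48 hrs at 37 °C in Opti-MEM with 2% FBS; DMSO 0.5% final.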
The depositor's hits bear a star; ? = inconclusive; · = not tested or not shown; [ ] = remark or other dose. Unless noted, calls follow the shape of the dose curve; as a rule, active = well fitted curve in the direction sought with a large enough effect; inconclusive = small, poorly fitted or top-dose-only effect, or another doubt; inactive = no such curve, though single readings can be large; an effect the other way counts as inactive or inconclusive. Potency is read from the fitted curve at half-maximal effect.

SMILES	HTT ATP protect	HTT aggregate	ALDH1A1 block	HPGD inh	LMNA splice mod
COc1ccc(CCN2C(=O)CC(Sc3ncccc3C(=O)O)C2=O)cc1OC (stereo not given)	2.7%[0.074 µM]	0.6%	3.55µM*	-11.9%	-18.1%
Cc1cc(NC(=O)CSc2nc(-c3ccccc3Cl)nc3c2c(=O)n(C)c(=O)n3C)no1	-1.3%	-9.8%	12.7%	·	?
CCCNS(=O)(=O)c1ccc(CCC(=O)NCc2ccco2)cc1	13.6%	13.8%	2.24µM*	-12.8%	6.3%
COc1ccccc1N1C(=O)CC(Sc2n[nH]c(-c3cccc(C)c3)n2)C1=O (stereo not given)	6.4%[10 µM]	?	2µM*	?	-0.5%
Cc1cc(N)ccc1-n1c(C)ccc1C	2.7%	20.3%	10µM*	-7.3%	?
CCN(Cc1ccc(OC)c(F)c1)C(=O)CCl	7.9%[10 µM]	?	0.355µM*	·	·
CC(=O)NC1C(=O)N=C(SCC(=O)Nc2c(C)cccc2C)NC1=O (stereo not given)	11.0%[10 µM]	11.6%	?	·	·
CCOC(=O)c1noc2nc(C)n(Cc3cccc(C#N)c3)c(=O)c12	·	·	·	·	7.1%[46 µM]
COCCCNC(=O)c1ccc(Cn2c(SCc3ccc(F)cc3)nc3cccnc32)cc1	·	·	·	·	-10.3%[46 µM]
NS(=O)(=O)c1ccc(NC(=S)N2CCN(Cc3ccc(Cl)c(Cl)c3)CC2)cc1	-40.2%	22.4µM*	7.2%	·	·
Oc1ccc(Br)cc1-c1cc(-c2ccccc2F)[nH]n1	-12.8%	-4.6%	2.1%	4.47µM*	-2.0%
CC(C)c1ccc(NC(=O)CSC2=Nc3ccccc3C3=NC(CC(=O)NCc4cccs4)C(=O)N23)cc1 (stereo not given)	·	·	·	·	1.3%[46 µM]
Cn1cc(CNC(=O)C23CC4CC(CC(C4)C2)C3)cn1	-2.8%[10 µM]	-3.6%	5.01µM*	-13.9%	-6.3%
CNc1ccc(/C=C/C(=O)c2ccc3c(c2)OCCO3)cc1[N+](=O)[O-]	16.3%[10 µM]	26.3%	?	-28.1%	?
CCNc1ncc2nc(-c3ccccc3)c(=O)n(Cc3ccc(F)cc3)c2n1	-55.7%	·	?	?	·
Cc1ccc(N2C(=O)CC(Sc3ncccc3C(=O)O)C2=O)cc1 (stereo not given)	-28.4%	7.7%	-13.9%	·	·
O=C1CC(SCc2nc3ccccc3[nH]2)C(=O)N1c1cccc(Cl)c1 (stereo not given)	-1.0%	-1.1%[9.22 µM]	11.2µM*	-18.9%	29.8%
O=C(Nc1ccc(O)cc1)c1ccc2c(c1)C(=O)N(Cc1ccco1)C2=O	13.7%[10 µM]	28.5%	14.1µM*	-8.9%	2.1%
CCCCOC(=O)CSc1nc(N)c(C#N)c(-c2ccc(OC)cc2)c1C#N	-13.0%	1.5%	?	-28.1%	6.5%
CCOC(=O)c1c(NC(=O)COC)sc2c1CCCC2	-7.2%	-3.6%	?	-14.7%	5.9%
COc1ccc2c(c1OC)C(=O)N1N=C(c3ccc(-c4ccccc4)cc3)CC21 (stereo not given)	-36.6%	15.8%	?	·	·
COc1ccc(NC(=O)CSc2ccc3c4c(cccc24)C(=O)c2ccccc2-3)cc1	-20.9%	?	0.0%	-13.5%	4.5%
CCC(C)NC(=O)c1ccc(COc2ccccc2Cl)cc1 (stereo not given)	-32.5%	-19.1%	11.1%	20µM*	-16.2%
Cc1cc(OCc2cc3c(cc2Cl)OCO3)c2c(C)cc(=O)oc2c1	1.8%[10 µM]	3.9%	0.178µM*	·	-4.8%
Cc1ccccc1-n1nnnc1SC(C)C(=O)NC1CCCc2ccccc21 (stereo not given)	30.7%[10 µM]	7.1%	4.47µM*	-11.8%	-13.9%
SMILES	HTT ATP protect	HTT aggregate	ALDH1A1 block	HPGD inh	LMNA splice mod
NNc1nc2cccnc2n(CCNc2ncc(C(F)(F)F)cc2Cl)c1=O	-62.5%	-1.5%	1.58µM*	·	19.6%[46 µM]
O=c1[nH]c2cc3c(cc2cc1C(c1nnnn1C1CCCC1)N1CCCc2ccccc21)OCCO3 (stereo not given)	-18.7%[10 µM]	-4.5%	-2.2%	-15.2%	1.4%
CCCCC(=O)Nc1nc(C)c(-c2csc(Nc3cc(Cl)ccc3OC)n2)s1	-43.0%	24.5%	10µM*	?	9.7%
Cc1ccc2occ(C3N[C@H](C(=O)O)CS3)c(=O)c2c1 (stereo not given in full)	-23.6%	10.1%	1.41µM*	-8.9%	2.1%
Cc1ccc(S(=O)(=O)N2CCCCC2)cc1NC(=O)CSc1ncn[nH]1	-25.3%	-2.5%	?	·	·
N#Cc1nc(Cc2ccccc2)oc1NCc1ccccc1Cl	-2.8%	8.91µM*	?	-20.1%	?
O=C(CCNc1ccc(Cl)cc1)c1cccs1	15.3%[10 µM]	-0.7%	3.16µM*	-11.4%	?
CCc1ccc(/C=N/NC(=O)C(=O)NCCCN2CCOCC2)cc1	10.1%[10 µM]	10.4%	12.9%	-1.4%	10.0%
COc1cc(OC)c(NC(=O)CCc2ccccc2)cc1Cl	-15.8%	12.7%	-5.8%	15.8µM*	13.3%
C=C(Nc1ccc(OC)cc1)C(=O)OC	-32.6%	·	?	-6.6%	·
Cn1nccc1C(=O)Nn1cnnc1	3.5%	11.7%	11.4%	·	-6.1%
CCCN(C(=O)c1cc(S(=O)(=O)N2CCc3ccccc32)cn1C)c1ccc(OCC)cc1	·	·	·	·	14.2%[46 µM]
Cc1cc(C)c(C#N)c(SCc2nnc(-c3ccccc3)o2)n1	0.6%[10 µM]	17.8%	1.0%	3.98µM*	?
N#C/C(=C\c1ccc(O)c(O)c1)C(=O)NCCCc1ccccc1	-7.4%	-26.0%	?	31.6µM*	?
O=C(Nc1cccc([N+](=O)[O-])c1)c1ccn[nH]1	-5.2%	4.8%	2.2%	·	·
N#C/C(=C\c1c(N2CCCCCC2)nc2ccccn2c1=O)C(=O)NCc1ccco1	-5.6%[10 µM]	4.1%[9.22 µM]	12.6µM*	·	·
COc1ccc(CNC(=O)c2c(C)oc3c2C(=O)c2ccccc2C3=O)cc1	·	?	?	-5.8%	?
COc1cc(/C=N/n2cnn(Cc3ccccc3Cl)c2=S)cc(OC)c1OC	-25.6%[10 µM]	-9.1%	?	·	?
O=C(CNC(=O)c1ccccc1F)Nc1ccccc1C(F)(F)F	-13.9%	0.9%	6.8%	·	39.4%[46 µM]
CC1=CC(=O)CC(C)(C)[C@]1(O)/C=C\C(C)=C\C(=O)O	-10.6%[10 µM]	·	6.1%[13.5 µM]	-3.7%	·
O=c1cc(-c2ccc(O)c(O)c2)oc2ccccc12	-176.3%	·	25.1µM*	7.08µM*	·
COc1ccccc1-c1nnc2sc(COc3ccc(Cl)cc3Cl)nn12	-13.9%	?	12.3%	1.26µM*	?
O=C(C1CCN(CCCc2ccccc2)CC1)N1CCCCC1	5.3%	-2.2%	14.1µM*	-17.7%	-3.8%
CCC(C)(C)NC(=O)CCCSc1nc2ccccc2[nH]1	-2.1%[10 µM]	-21.1%[9.22 µM]	·	·	·
CC1(C)OCC(CSC2=C(SCC3COC(C)(C)O3)C(=O)c3ncccc3C2=O)O1 (stereo not given)	-69.5%	·	2.51µM*	3.55µM*	·
O=C(O)c1cccc(COc2ccccc2Cl)c1	-88.1%[0.074 µM]	-24.9%	0.6%	?	9.2%
CCCCN1CCCC1C(=O)Nc1c(C)cc(C)cc1C (stereo not given)	-17.9%	6.5%	·	·	·
C=C(C)C(=O)c1cccs1	-1.1%	·	-1.8%	-7.4%	·

High-throughput results as filed in PubChem.
